Data as given in paper PMC11006913.
Substitutions are numbered along the chain they refer to.

Key:
Experiment in all cases: PBM; 200 nM protein, PBS
Details in all cases: dsDNA, one strand shown
VENTX [1] = molecular target: T1, VENTX (Homo sapiens, UniProt O95231 78-163, R121Q)
T1 sequence: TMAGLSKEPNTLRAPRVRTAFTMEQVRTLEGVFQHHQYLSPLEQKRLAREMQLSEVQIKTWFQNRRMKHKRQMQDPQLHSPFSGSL

HOXA4 [2] = molecular target: HOXA4 (Homo sapiens, UniProt Q00056 201-287, W262R)
VENTX [3] = molecular target: T2, VENTX (Homo sapiens, UniProt O95231 78-163)
T2 sequence: T1 sequence with Q44R

VENTX [4] = molecular target: T3, VENTX (Homo sapiens, UniProt O95231 78-163, Y115F)
T3 sequence: T1 sequence with Y38F, Q44R

HOXA4 [5] = molecular target: HOXA4 (Homo sapiens, UniProt Q00056 201-287, R217L)
HOXA4 (Homo sapiens, UniProt Q00056 201-287, R217L), sequence (Q00056 201-287 R217L): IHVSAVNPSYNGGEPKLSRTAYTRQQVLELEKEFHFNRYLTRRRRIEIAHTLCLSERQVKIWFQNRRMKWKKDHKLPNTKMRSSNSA

HOXD13 [6] = molecular target: HOXD13 (Homo sapiens, UniProt P35453 263-343, T313R)
HOXD13 (Homo sapiens, UniProt P35453 263-343, T313R), sequence (P35453 263-343 T313R): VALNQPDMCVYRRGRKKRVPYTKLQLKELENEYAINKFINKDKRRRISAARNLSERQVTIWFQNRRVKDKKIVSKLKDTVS

NKX2-6 [7] = molecular target: T4, NKX2-6 (Homo sapiens, UniProt A6NCS4 118-204)
T4 sequence: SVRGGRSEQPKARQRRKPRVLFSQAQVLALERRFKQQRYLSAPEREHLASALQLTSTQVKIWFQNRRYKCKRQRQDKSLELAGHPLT

HOXD13 [8] = molecular target: HOXD13 (Homo sapiens, UniProt P35453 263-343)
HOXD13 (Homo sapiens, UniProt P35453 263-343), sequence (P35453 263-343): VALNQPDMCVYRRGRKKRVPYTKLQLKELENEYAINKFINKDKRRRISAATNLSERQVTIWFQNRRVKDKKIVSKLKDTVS

HOXA4 [9] = molecular target: HOXA4 (Homo sapiens, UniProt Q00056 201-287)
HOXA4 (Homo sapiens, UniProt Q00056 201-287), sequence (Q00056 201-287): as the sequence (Q00056 201-287 R217L) above, with L17R counted along it

HOXD13 [10] = molecular target: HOXD13 (Homo sapiens, UniProt P35453 263-343, T313A)
HOXD13 (Homo sapiens, UniProt P35453 263-343, T313A), sequence (P35453 263-343 T313A): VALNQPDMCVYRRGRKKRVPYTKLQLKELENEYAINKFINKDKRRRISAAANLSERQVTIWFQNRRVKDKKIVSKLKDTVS

NKX2-6 [11] = molecular target: T5, NKX2-6 (Homo sapiens, UniProt A6NCS4 118-204, F151L)
T5 sequence: T4 sequence with F34L

HOXA4 [12] = molecular target: HOXA4 (Homo sapiens, UniProt Q00056 201-287, W262F)
HOXA4 (Homo sapiens, UniProt Q00056 201-287, W262F), sequence (Q00056 201-287 W262F): as the sequence (Q00056 201-287 R217L) above, with L17R, W62F counted along it

HOXC9 [13] = molecular target: HOXC9 (Homo sapiens, UniProt P31274 178-260, K195R)
HOXC9 (Homo sapiens, UniProt P31274 178-260, K195R), sequence (P31274 178-260 K195R): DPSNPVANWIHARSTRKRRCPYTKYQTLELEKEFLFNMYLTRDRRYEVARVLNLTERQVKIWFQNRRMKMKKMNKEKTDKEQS

HOXB6 [14] = molecular target: HOXB6 (Homo sapiens, UniProt P17509 132-218, K202E)
HOXB6 (Homo sapiens, UniProt P17509 132-218, K202E), sequence (P17509 132-218 K202E): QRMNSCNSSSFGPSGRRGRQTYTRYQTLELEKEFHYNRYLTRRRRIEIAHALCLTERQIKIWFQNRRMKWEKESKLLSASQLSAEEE

HOXC9 [15] = molecular target: HOXC9 (Homo sapiens, UniProt P31274 178-260)
HOXC9 (Homo sapiens, UniProt P31274 178-260), sequence (P31274 178-260): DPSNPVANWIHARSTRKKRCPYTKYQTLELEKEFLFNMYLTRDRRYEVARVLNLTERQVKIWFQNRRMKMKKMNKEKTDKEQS

HOXC9 [16] = molecular target: HOXC9 (Homo sapiens, UniProt P31274 178-260, R193K)
HOXC9 (Homo sapiens, UniProt P31274 178-260, R193K), sequence (P31274 178-260 R193K): as the sequence (P31274 178-260) above, with R16K counted along it

HOXC9 [17] = molecular target: HOXC9 (Homo sapiens, UniProt P31274 178-260, R222W)
HOXC9 (Homo sapiens, UniProt P31274 178-260, R222W), sequence (P31274 178-260 R222W): as the sequence (P31274 178-260) above, with R45W counted along it

HOXB6 [18] = molecular target: HOXB6 (Homo sapiens, UniProt P17509 132-218)
HOXB6 (Homo sapiens, UniProt P17509 132-218), sequence (P17509 132-218): as the sequence (P17509 132-218 K202E) above, with E71K counted along it

ALX4 [19] = molecular target: ALX4 (Homo sapiens, UniProt Q9H161 200-286)
ALX4 (Homo sapiens, UniProt Q9H161 200-286), sequence (Q9H161 200-286): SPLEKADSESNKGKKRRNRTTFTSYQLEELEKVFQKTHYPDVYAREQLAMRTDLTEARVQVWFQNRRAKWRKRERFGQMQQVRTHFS

ALX4 [20] = molecular target: ALX4 (Homo sapiens, UniProt Q9H161 200-286, Q225E)
ALX4 (Homo sapiens, UniProt Q9H161 200-286, Q225E), sequence (Q9H161 200-286 Q225E): as the sequence (Q9H161 200-286) above, with Q26E counted along it

HOXA4 (Homo sapiens, UniProt Q00056 201-287, W262R), sequence (Q00056 201-287 W262R): as the sequence (Q00056 201-287 R217L) above, with L17R, W62R counted along it

Sequence | binding signal (VENTX [1]) | binding signal (HOXA4 [2]) | binding signal (VENTX [3]) | binding signal (VENTX [4]) | binding signal (HOXA4 [5]) | binding signal (HOXD13 [6]) | binding signal (NKX2-6 [7]) | binding signal (HOXD13 [8]) | binding signal (HOXA4 [9]) | binding signal (HOXD13 [10]) | binding signal (NKX2-6 [11]) | binding signal (HOXA4 [12]) | binding signal (HOXC9 [13]) | binding signal (HOXB6 [14]) | binding signal (HOXC9 [15]) | binding signal (HOXC9 [16]) | binding signal (HOXC9 [17]) | binding signal (HOXB6 [18]) | binding signal (ALX4 [19]) | binding signal (ALX4 [20])
CCCCCTGC | 8.15 upbm affinity estimate (log intensity, higher = more binding, comparable within an allelic series) | 9.55 upbm affinity estimate (log intensity, higher = more binding, comparable within an allelic series) | 8.15 upbm affinity estimate (log intensity, higher = more binding, comparable within an allelic series) | 8.11 upbm affinity estimate (log intensity, higher = more binding, comparable within an allelic series) | 9.45 upbm affinity estimate (log intensity, higher = more binding, comparable within an allelic series) | 9.12 upbm affinity estimate (log intensity, higher = more binding, comparable within an allelic series) | 8.96 upbm affinity estimate (log intensity, higher = more binding, comparable within an allelic series) | 9.26 upbm affinity estimate (log intensity, higher = more binding, comparable within an allelic series) | 9.54 upbm affinity estimate (log intensity, higher = more binding, comparable within an allelic series) | 9.34 upbm affinity estimate (log intensity, higher = more binding, comparable within an allelic series) | 8.92 upbm affinity estimate (log intensity, higher = more binding, comparable within an allelic series) | 9.59 upbm affinity estimate (log intensity, higher = more binding, comparable within an allelic series) | – | – | – | – | – | – | – | –
CCAGGGCC | 8.11 upbm affinity estimate (log intensity, higher = more binding, comparable within an allelic series) | 9.65 upbm affinity estimate (log intensity, higher = more binding, comparable within an allelic series) | 8.27 upbm affinity estimate (log intensity, higher = more binding, comparable within an allelic series) | 8.19 upbm affinity estimate (log intensity, higher = more binding, comparable within an allelic series) | 9.71 upbm affinity estimate (log intensity, higher = more binding, comparable within an allelic series) | – | – | – | 9.79 upbm affinity estimate (log intensity, higher = more binding, comparable within an allelic series) | – | – | 9.73 upbm affinity estimate (log intensity, higher = more binding, comparable within an allelic series) | – | – | – | – | – | – | – | –
AGTTAATG | 11.5 upbm affinity estimate (log intensity, higher = more binding, comparable within an allelic series) | – | 12.4 upbm affinity estimate (log intensity, higher = more binding, comparable within an allelic series) | 11.4 upbm affinity estimate (log intensity, higher = more binding, comparable within an allelic series) | – | – | – | – | – | – | – | 11.4 upbm affinity estimate (log intensity, higher = more binding, comparable within an allelic series) | 12.5 upbm affinity estimate (log intensity, higher = more binding, comparable within an allelic series) | 9.94 upbm affinity estimate (log intensity, higher = more binding, comparable within an allelic series) | 12.5 upbm affinity estimate (log intensity, higher = more binding, comparable within an allelic series) | 12.5 upbm affinity estimate (log intensity, higher = more binding, comparable within an allelic series) | 10.8 upbm affinity estimate (log intensity, higher = more binding, comparable within an allelic series) | 11.7 upbm affinity estimate (log intensity, higher = more binding, comparable within an allelic series) | – | –
CGGAGGGA | 8.11 upbm affinity estimate (log intensity, higher = more binding, comparable within an allelic series) | 9.84 upbm affinity estimate (log intensity, higher = more binding, comparable within an allelic series) | 7.97 upbm affinity estimate (log intensity, higher = more binding, comparable within an allelic series) | 8.17 upbm affinity estimate (log intensity, higher = more binding, comparable within an allelic series) | 9.72 upbm affinity estimate (log intensity, higher = more binding, comparable within an allelic series) | – | 9.02 upbm affinity estimate (log intensity, higher = more binding, comparable within an allelic series) | – | 9.76 upbm affinity estimate (log intensity, higher = more binding, comparable within an allelic series) | – | 9.3 upbm affinity estimate (log intensity, higher = more binding, comparable within an allelic series) | 9.79 upbm affinity estimate (log intensity, higher = more binding, comparable within an allelic series) | 9.42 upbm affinity estimate (log intensity, higher = more binding, comparable within an allelic series) | – | 9.45 upbm affinity estimate (log intensity, higher = more binding, comparable within an allelic series) | 9.42 upbm affinity estimate (log intensity, higher = more binding, comparable within an allelic series) | 9.69 upbm affinity estimate (log intensity, higher = more binding, comparable within an allelic series) | – | 7.87 upbm affinity estimate (log intensity, higher = more binding, comparable within an allelic series) | 8.03 upbm affinity estimate (log intensity, higher = more binding, comparable within an allelic series)
